Results on eleven molecules are retold here after PubChem BioAssay AID588683 (Broad Institute, 2011).

Potency and affinity values are given separately. A number with no mark means an inactive call. The rule behind the calls is not given here.

For this assay, the target named is Kelch-like ECH-associated protein 1 (Homo sapiens) + Nuclear factor erythroid 2-related factor 2 (Homo sapiens) (UniProt Q14145+Q16236). As to the kind of experiment: Keap1-Nrf2 protein-protein interaction inhibitors, dose response, biochemical, fluorescence polarization, cherry-picked samples (AID 588683).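 Note: Kelch domain of Keap1 binding a fluorescein-labelled 9mer Nrf2 peptide; more negative means stronger inhibition of peptide binding.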 Particulars: Keap1/Nrf2 peptide fluorescence polarization, plate reader; series mostly up to 26 µM; activity change, negative = inhibition: at the top concentration.
Kelch-like ECH-associated protein 1 (Homo sapiens) + Nuclear factor erythroid 2-related factor 2 (Homo sapiens), sequence (Q14145 whole entry, looked up, the tested form may be a part): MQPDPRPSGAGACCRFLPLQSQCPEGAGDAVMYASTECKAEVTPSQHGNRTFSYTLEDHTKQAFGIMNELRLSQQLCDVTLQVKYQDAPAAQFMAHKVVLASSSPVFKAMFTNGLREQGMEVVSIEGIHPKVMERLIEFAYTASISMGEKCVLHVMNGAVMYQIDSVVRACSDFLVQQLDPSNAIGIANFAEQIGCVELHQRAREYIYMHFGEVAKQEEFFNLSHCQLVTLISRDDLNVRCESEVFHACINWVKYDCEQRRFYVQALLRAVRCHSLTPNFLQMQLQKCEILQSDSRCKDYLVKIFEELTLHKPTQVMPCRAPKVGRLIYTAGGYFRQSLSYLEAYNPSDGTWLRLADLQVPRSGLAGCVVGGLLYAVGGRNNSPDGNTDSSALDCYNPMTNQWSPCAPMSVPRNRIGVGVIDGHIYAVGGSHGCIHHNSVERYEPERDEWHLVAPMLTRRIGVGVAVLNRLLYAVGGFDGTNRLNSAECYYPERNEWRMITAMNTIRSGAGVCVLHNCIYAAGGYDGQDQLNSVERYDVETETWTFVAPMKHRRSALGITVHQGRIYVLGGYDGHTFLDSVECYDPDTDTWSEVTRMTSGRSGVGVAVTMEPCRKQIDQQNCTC
Kelch-like ECH-associated protein 1 (Homo sapiens) + Nuclear factor erythroid 2-related factor 2 (Homo sapiens), sequence (Q16236 whole entry, looked up, the tested form may be a part): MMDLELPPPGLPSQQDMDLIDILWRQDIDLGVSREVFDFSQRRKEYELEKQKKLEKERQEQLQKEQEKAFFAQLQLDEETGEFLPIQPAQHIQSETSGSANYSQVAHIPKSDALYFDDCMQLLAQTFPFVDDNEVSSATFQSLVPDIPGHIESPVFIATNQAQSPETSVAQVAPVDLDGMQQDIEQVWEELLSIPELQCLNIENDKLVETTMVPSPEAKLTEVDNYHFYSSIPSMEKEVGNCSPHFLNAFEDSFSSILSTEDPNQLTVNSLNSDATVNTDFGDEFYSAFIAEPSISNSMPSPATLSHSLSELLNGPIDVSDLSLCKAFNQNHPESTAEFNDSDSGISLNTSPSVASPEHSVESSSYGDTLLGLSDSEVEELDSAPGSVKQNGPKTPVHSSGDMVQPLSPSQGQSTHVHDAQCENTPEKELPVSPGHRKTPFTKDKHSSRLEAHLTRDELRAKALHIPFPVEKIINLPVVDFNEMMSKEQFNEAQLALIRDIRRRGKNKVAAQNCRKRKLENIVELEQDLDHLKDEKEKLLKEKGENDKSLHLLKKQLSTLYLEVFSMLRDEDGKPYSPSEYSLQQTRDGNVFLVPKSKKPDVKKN
In the case of `CCn1cc(C=C2C(=O)NC(=O)NC2=O)c2ccccc21`, the “activity change, negative = inhibition” value is 32%.

`COc1ccc(-n2c(CNCCc3ccc(C)cc3)nc3ccccc3c2=O)cc1`: the “activity change, negative = inhibition” value is -0.955%. The value for `Cc1cc(C=C2C(=O)NC(=O)NC2=O)c(C)n1-c1cccnc1` was -6.36%. Consider `CCCCc1ccc(C(=O)O)nc1`, for which the “activity change, negative = inhibition” value was 1.5%. On to `COCCNC(=O)Cn1cc(/C=C2\C(=O)NC(=O)N(c3cccc(C)c3C)C2=O)c2ccccc21`, for which the “activity change, negative = inhibition” value was 5.42%.

Take `Cn1cc(/C=C2\C(=O)NC(=O)N(c3ccccc3)C2=O)c2ccccc21`: the “activity change, negative = inhibition” value was -8.02%. Take `CC1(O)CCN2C(=O)CCc3cccc1c32` (stereo unspecified): the “activity change, negative = inhibition” value is 34.6%.

In the case of `O=C(O)c1cccc2c1NC(C(=O)O)C1CC(Sc3ccccc3[N+](=O)[O-])C(Cl)C21` (stereo unspecified), the “activity change, negative = inhibition” value was -8.32%.

For the molecule `CN1/C(=C\C=C2C(=O)NC(=O)NC2=O)C(C)(C)c2ccccc21`, the “activity change, negative = inhibition” value is 211%.

Turning to `CN1CC=C2C(C#N)=C(N)C(C#N)(C#N)C(c3ccncc3)C2C1` (stereo unspecified), the “activity change, negative = inhibition” value was -17.4%. With `CCOC(=O)c1c(/N=C/c2c(O)n(-c3cccc(C)c3)c(=O)[nH]c2=O)sc2c1CCCC2`, the “activity change, negative = inhibition” value is 15.4%.
